Experimental data: the supplement of paper PMC10849652
About 8,800 targets were measured; listed, in parts, are those with a hit and a random draw of the rest. About 0.5% of all pairs of compound and target were hits.

These targets were tested with COC(=O)[C@H](CCSC)NC(=O)C1=C(C=C(C=C1)NC[C@H](CS)N)C2=CC=CC=C2 (assay: log2 fold change, soluble protein after heating vs DMSO (PISA); higher = thermal stabilisation; K562 lysate, 10 uM; active = over 0.2 and 3.5 SD of the protein, either way, in both replicates (recomputed)).
Method in brief: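 Soluble protein was defined as the supernatant remaining after 21,000xg for 90 min, following pooling of heated aliquots and adjustment to 0.5% NP-40 at 4°C. Before that, crude K562 extract at 1 mg/mL protein in PBS pH 7.4 with 1 mM MgCl2 was treated with 10 μM compound for 30 min and heated for 3 min across 48°C-58°C. Quantification used TMTpro 16plex LC-MS/MS with channel sums equalised, and values are log-two fold changes in thermal stability relative to solvent controls from duplicates.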

Chain of UniProt Q96RE7 (Q96RE7 whole entry, looked up): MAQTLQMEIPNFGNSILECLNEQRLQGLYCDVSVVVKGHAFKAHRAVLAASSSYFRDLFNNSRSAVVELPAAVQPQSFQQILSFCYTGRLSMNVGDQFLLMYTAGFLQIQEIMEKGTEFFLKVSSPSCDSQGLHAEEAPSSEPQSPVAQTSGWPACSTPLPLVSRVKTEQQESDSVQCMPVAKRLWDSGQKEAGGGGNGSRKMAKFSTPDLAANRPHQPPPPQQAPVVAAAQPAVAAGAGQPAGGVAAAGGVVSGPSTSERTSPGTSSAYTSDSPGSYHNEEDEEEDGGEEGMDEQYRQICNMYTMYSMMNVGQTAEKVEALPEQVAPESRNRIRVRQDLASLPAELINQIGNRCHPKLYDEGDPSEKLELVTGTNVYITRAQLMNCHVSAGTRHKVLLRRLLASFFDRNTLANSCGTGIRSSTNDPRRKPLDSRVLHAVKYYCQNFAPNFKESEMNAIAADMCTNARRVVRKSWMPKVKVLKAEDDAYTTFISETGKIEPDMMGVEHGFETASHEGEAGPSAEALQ
Chain of UniProt P04150 (P04150 whole entry, looked up): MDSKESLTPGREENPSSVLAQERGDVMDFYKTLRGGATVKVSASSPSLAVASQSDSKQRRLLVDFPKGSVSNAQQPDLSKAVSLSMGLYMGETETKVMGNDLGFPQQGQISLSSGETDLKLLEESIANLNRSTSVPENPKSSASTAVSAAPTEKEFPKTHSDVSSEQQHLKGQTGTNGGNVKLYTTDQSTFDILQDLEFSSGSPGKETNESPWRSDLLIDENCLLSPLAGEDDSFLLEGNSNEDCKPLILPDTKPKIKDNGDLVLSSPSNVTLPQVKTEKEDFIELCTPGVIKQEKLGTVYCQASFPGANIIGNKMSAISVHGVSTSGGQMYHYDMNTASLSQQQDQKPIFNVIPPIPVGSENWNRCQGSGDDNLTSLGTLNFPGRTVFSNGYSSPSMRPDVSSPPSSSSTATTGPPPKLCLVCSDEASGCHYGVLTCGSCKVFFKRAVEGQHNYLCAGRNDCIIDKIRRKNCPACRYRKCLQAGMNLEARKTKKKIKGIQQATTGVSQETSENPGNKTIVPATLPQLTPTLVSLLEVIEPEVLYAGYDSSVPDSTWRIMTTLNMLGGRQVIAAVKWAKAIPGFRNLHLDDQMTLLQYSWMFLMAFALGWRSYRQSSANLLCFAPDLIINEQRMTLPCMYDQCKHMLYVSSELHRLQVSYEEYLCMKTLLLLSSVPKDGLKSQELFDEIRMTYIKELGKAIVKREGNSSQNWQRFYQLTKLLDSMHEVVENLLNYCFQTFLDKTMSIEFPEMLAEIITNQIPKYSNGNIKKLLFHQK
Chain of UniProt Q8NC60 (Q8NC60 whole entry, looked up): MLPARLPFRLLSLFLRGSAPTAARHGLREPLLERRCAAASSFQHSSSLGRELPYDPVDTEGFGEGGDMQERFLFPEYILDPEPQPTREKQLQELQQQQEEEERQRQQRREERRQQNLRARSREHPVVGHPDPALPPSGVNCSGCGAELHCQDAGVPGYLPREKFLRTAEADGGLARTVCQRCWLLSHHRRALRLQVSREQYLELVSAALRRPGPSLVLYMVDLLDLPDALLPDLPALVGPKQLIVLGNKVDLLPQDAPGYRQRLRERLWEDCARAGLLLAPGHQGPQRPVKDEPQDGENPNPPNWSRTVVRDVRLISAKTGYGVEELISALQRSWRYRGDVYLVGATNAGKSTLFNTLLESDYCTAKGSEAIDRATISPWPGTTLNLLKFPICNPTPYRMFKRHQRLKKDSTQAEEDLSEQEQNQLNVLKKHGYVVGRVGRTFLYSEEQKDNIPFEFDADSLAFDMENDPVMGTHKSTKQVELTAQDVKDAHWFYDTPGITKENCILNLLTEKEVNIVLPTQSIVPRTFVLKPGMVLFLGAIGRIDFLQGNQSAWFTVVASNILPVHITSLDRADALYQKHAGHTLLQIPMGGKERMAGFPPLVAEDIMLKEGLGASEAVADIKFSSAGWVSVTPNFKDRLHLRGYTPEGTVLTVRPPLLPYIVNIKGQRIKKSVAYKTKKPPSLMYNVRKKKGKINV
Chain of UniProt Q9BV86 (Q9BV86 whole entry, looked up): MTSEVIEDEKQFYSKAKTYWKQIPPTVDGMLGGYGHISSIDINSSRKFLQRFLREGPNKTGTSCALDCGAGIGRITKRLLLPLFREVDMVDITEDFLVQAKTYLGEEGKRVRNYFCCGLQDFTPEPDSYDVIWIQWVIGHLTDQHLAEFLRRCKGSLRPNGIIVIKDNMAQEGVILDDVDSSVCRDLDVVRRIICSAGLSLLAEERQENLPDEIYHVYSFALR
Chain of UniProt Q8TDX7 (Q8TDX7 whole entry, looked up): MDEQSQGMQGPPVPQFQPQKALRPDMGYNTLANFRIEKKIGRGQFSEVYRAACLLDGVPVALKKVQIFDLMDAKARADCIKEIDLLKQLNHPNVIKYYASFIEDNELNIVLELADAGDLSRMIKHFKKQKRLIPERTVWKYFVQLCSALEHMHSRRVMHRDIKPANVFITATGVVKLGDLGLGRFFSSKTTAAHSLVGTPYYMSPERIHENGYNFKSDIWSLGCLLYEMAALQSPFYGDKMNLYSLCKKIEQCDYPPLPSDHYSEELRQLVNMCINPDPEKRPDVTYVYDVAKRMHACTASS
Chain of UniProt O15294 (O15294 whole entry, looked up): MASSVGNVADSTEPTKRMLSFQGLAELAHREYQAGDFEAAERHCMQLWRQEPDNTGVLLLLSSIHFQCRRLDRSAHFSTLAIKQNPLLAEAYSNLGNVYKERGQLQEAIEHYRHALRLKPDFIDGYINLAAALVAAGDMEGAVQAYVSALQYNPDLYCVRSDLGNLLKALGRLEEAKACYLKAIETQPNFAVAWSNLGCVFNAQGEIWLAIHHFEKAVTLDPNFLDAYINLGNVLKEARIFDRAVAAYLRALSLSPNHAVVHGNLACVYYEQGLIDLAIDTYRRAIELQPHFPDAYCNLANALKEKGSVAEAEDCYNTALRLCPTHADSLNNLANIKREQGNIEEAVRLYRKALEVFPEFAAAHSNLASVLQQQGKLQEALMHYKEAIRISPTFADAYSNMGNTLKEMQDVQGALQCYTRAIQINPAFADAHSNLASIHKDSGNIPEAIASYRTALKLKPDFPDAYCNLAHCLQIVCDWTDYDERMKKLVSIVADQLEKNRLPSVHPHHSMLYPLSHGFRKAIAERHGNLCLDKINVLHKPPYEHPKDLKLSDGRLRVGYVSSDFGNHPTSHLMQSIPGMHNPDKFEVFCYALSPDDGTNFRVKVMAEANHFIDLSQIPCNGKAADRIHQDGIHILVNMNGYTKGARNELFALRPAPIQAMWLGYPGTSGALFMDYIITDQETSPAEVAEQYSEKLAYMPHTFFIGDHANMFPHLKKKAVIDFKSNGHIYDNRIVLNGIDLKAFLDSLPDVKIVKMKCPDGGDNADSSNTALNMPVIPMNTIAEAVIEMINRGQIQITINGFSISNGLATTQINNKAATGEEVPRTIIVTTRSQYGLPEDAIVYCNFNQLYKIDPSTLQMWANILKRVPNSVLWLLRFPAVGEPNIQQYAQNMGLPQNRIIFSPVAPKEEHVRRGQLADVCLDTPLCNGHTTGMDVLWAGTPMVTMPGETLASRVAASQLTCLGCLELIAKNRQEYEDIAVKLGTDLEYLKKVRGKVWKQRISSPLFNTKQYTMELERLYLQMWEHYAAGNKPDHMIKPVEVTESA
Chain of UniProt Q9BSD7 (Q9BSD7 whole entry, looked up): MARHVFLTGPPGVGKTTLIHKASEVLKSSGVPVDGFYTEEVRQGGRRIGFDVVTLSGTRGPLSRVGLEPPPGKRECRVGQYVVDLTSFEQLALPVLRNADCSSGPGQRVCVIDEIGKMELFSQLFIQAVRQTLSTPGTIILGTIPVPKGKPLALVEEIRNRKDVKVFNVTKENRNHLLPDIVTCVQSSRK
Chain of UniProt Q9Y530 (Q9Y530 whole entry, looked up): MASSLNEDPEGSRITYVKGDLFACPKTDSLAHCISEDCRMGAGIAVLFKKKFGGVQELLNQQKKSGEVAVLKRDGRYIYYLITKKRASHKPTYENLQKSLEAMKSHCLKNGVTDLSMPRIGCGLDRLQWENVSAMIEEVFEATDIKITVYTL
Chain of UniProt P00156 (P00156 whole entry, looked up): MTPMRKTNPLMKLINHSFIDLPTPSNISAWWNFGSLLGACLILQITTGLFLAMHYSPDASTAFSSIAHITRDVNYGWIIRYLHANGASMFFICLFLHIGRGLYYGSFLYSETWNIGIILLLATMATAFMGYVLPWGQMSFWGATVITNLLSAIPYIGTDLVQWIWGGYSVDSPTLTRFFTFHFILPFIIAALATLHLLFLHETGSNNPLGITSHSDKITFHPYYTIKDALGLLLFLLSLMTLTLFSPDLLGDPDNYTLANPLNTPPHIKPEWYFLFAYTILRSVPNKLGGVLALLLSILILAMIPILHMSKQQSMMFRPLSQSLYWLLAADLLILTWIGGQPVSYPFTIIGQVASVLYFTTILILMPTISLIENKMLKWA
Chain of UniProt Q9Y6R0 (Q9Y6R0 whole entry, looked up): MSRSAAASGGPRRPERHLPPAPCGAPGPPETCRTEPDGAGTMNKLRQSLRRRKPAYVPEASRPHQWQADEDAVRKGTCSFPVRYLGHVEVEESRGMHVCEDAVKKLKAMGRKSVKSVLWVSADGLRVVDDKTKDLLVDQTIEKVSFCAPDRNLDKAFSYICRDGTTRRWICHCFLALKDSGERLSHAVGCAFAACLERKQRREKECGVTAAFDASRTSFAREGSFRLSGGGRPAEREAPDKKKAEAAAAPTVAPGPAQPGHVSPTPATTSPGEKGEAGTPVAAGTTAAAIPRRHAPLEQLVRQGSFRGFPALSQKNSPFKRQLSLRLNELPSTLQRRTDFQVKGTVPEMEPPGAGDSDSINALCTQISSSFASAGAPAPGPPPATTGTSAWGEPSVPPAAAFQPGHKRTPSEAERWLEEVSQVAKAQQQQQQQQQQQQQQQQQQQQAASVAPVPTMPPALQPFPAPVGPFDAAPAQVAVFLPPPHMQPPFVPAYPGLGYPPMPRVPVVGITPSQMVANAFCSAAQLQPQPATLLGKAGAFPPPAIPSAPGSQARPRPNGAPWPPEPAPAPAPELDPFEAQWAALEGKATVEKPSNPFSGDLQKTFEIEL

log2 fold change, inactive:
NAT1 (UniProt P18440) 0.006
MYCBP (UniProt Q99417) -0.069
PAK4 (UniProt O96013) -0.057
NUMBL (UniProt Q9Y6R0) -0.068
MYD88 isoform 6 (UniProt Q99836) -0.003
NR3C1 isoform 3 (UniProt P04150) 0.029
NOSTRIN (UniProt Q8IVI9) 0.11
MYO1C (UniProt O00159) 0.049
NTPCR (UniProt Q9BSD7) -0.007
OGFR (UniProt Q9NZT2) 0.089
OARD1 (UniProt Q9Y530) 0.018
NEDD8 (UniProt Q15843) -0.062
PAK1 (UniProt Q13153) 0.023
NF1 (UniProt P21359) -0.267
OGT (UniProt O15294) 0.121
NPLOC4 isoform 2 (UniProt Q8TAT6) 0.016
MYCBP2 (UniProt O75592) -0.015
NUP188 (UniProt Q5SRE5) 0.043
NCAPH2 (UniProt Q6IBW4) -0.039
NARS2 (UniProt Q96I59) 0.039
NCOR2 (UniProt C9J0Q5) 0.006
MTCH2 (UniProt Q9Y6C9) 0.043
NTMT1 (UniProt Q9BV86) 0.166
OCRL (UniProt Q01968) -0.006
NOA1 (UniProt Q8NC60) -0.023
OPA1 isoform 2 (UniProt O60313) 0.053
NACC1 (UniProt Q96RE7) 0.024
NFIC (UniProt P08651) -0.025
PBK (UniProt Q96KB5) 0.099
NUMB (UniProt P49757) 0.013
NEK7 (UniProt Q8TDX7) 0.003
MT-CYB (UniProt P00156) -0.093

log2 fold change, active:
NNMT (UniProt P40261) -0.317
NUF2 (UniProt Q9BZD4) 0.264
OGFOD2 (UniProt Q6N063) 0.223
